Data as given in PubChem BioAssay AID1159580 (chemical genetic matrix, 2015).
Screen size: about 5,500 compounds; about 2,000 (36%) were called active. Another 18% or so got no clear call; they are omitted. Rule as the data show it: active = normalized growth mostly below about 0.91 (no sharp cut-off); inconclusive = no clear call, values can overlap the other calls; inactive = mostly above about 0.92. The list shows a part of the results.

Experiment: chemical genetic growth profiling, strain panel (AID 1159580);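 also: tested at 20 µM; growth read once vehicle control cultures reached saturation at 30 °C; 1 = growth at the plate median or of vehicle wells; lower values mean less growth of the strain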
Conditions: S. cerevisiae deletion strains, growth OD

Measured: normalized growth

O=C(O)CC[C@@H](NC(=O)c1ccccc1C(=O)O)C(=O)O
inactive: locus YAL013W, strain DEP1, active compounds read low 1.02 | locus YAL040C, strain CLN3, active compounds read low 0.995 | locus YCL061C, strain MRC1 (second series), active compounds read low 1.01 | locus YDR363W, strain ESC2, active compounds read low 1.01 | locus YER002W, strain NOP16, active compounds read low 1.03 | locus YGR229C, strain SMI1, active compounds read low 1.03 | locus YJR075W, strain HOC1, active compounds read low 1.01 | locus YMR307W, strain GAS1, active compounds read low 1 | locus YNL175C, strain NOP13, active compounds read low 1 | locus YNL197C, strain WHI3, active compounds read low 1.01 | locus YNL224C, strain SQS1, active compounds read low 1.01 | locus YNL322C, strain KRE1, active compounds read low 1 | locus YOR083W, strain WHI5 (second series), active compounds read low 1.02 | locus YPL241C, strain CIN2, active compounds read low 1.01
